# “And” between values parts separate entries of the source, which are not always exact repeats. Equal entries are not always repeated. Results filed as inconclusive are left out. The source made the active and inactive calls. Unless noted, no stated cut-off is given here; in the data, active means percent of DMSO control GFP below about 86%; inactive means the rest, inconclusive results apart.
# Legend:
# [1] = rapamycin-like changes in RPL19A-GFP expression – cell-based, S. cerevisiae, multiplex flow cytometry, primary screen (AID 1862);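 further: lower values mimic rapamycin by blocking the RPL19A rise seen in DMSO cells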; conditions: S. cerevisiae RPL19A-GFP strain, flow cytometry fluorescence, 3 h; at 10 µM; stronger effect = lower value
# [2] = TOR pathway GLN3 branch reporter MEP2-GFP changes – S. cerevisiae, multiplex flow cytometry, primary screen (AID 1867;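 active means GFP response, as percent of the DMSO control, above the screen-wide mean plus 3 SD, about 139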;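 further: median GFP channel fluorescence of barcode-gated MEP2-GFP cells measured by flow cytometry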); conditions: S. cerevisiae MEP2-GFP strain, 3 h, at 10 µM, stronger effect = higher value, 100% means same as DMSO wells
# [3] = TOR pathway RTG branch CIT2 reporter changes – S. cerevisiae, GFP fusion, multiplex flow cytometry, primary screen (AID 1870;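 active means percent response above a set limit, the screen-wide mean plus 3 SD, cut at about 130% in these data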;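 further: barcoded CIT2-GFP strain pooled with four other GFP strains with rapamycin as positive control; median GFP fluorescence per well over plate mean of DMSO wells so 100% = DMSO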); conditions: S. cerevisiae CIT2-GFP expression, 3 h, at 10 µM, stronger effect = higher value
# [4] = TOR pathway LAP4-GFP level changes – S. cerevisiae, multiplex flow cytometry, primary screen (AID 1873;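 active means GFP signal, as percent of the solvent control, above the screen mean plus 3 SD, about 149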); conditions: S. cerevisiae LAP4-GFP expression, 3 h, at 10 µM, stronger effect = higher value
# [5] = yeast AGP1-GFP level changes, GLN3 branch – cell-based, multiplex flow cytometry, S. cerevisiae, primary screen (AID 1887;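 active means GFP signal above the screen-wide mean plus 3 SD, that is over about 124.5% of the solvent control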;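 further: AGP1-GFP fusion strain of S. cerevisiae within a five-strain barcoded multiplex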); conditions: 3 h, at 10 µM, stronger effect = higher value
# [6] = reduced mouse 2C T cell binding to pMHC/ICAM-1 vesicles – MLPCN validation set, flow cytometry, LFA-1/ICAM-1 modulator project, pilot screen (AID 2523;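 active means response below a set limit, under 55% cells CD8-positive and vesicle-bound, and CD8 cells' 90th-percentile brightness under 279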;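 on vesicle binding response: mean PE anti-B7-1 fluorescence of CD8+ cells relative to row control; 100% = QL9-loaded vesicles with DMSO vehicle in the same plate row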); conditions: 2C mouse CD8+ T cells, at 7 µM, stronger effect = lower value; double positive events: measured here: CD8+/vesicle+ event percentage
# [7] = target: Integrin beta-1 (Homo sapiens) + Integrin alpha-4 (Homo sapiens) (UniProt P13612+P05556); assay: alpha4beta1 integrin LIBS antibody binding reduction – U937 cells, HUTS-21 mAb, flow cytometry, validation set, VLA-4 allosteric modulator project, pilot screen (AID 2674;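 active means inhibition above 50%, about 3 SD of the validation set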;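 further: antibody binding induced by the VLA-4 ligand LDV present at three times its Kd; 0% = LDV ligand with antibody and no compound and 100% = antibody without LDV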); conditions: HUTS-21 LIBS mAb binding, at 6.7 µM, stronger effect = higher value, binding induced by LDV ligand
# Integrin beta-1 (Homo sapiens) + Integrin alpha-4 (Homo sapiens), sequence (P05556 whole entry, looked up): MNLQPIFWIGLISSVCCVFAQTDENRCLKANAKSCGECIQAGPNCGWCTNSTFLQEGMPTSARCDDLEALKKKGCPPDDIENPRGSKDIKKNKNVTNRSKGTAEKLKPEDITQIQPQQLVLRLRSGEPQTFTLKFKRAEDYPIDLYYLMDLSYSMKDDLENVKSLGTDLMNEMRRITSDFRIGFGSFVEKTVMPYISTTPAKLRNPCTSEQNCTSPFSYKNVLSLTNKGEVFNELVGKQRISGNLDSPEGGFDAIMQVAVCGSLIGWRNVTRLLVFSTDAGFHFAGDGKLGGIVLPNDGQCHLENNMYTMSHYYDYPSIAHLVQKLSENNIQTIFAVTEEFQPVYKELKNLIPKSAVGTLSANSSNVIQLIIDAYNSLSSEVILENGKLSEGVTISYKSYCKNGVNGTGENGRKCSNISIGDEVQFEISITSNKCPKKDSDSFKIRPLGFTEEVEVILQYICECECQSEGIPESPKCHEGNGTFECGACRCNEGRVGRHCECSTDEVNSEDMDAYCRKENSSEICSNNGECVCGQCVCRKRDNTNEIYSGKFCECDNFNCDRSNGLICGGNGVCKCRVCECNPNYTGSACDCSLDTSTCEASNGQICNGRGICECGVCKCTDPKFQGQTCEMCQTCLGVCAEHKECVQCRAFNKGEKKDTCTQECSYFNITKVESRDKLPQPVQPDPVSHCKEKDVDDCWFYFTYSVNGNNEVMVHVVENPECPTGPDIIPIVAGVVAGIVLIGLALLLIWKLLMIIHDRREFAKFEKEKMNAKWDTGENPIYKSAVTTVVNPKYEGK
# Integrin beta-1 (Homo sapiens) + Integrin alpha-4 (Homo sapiens), sequence (P13612 whole entry, looked up): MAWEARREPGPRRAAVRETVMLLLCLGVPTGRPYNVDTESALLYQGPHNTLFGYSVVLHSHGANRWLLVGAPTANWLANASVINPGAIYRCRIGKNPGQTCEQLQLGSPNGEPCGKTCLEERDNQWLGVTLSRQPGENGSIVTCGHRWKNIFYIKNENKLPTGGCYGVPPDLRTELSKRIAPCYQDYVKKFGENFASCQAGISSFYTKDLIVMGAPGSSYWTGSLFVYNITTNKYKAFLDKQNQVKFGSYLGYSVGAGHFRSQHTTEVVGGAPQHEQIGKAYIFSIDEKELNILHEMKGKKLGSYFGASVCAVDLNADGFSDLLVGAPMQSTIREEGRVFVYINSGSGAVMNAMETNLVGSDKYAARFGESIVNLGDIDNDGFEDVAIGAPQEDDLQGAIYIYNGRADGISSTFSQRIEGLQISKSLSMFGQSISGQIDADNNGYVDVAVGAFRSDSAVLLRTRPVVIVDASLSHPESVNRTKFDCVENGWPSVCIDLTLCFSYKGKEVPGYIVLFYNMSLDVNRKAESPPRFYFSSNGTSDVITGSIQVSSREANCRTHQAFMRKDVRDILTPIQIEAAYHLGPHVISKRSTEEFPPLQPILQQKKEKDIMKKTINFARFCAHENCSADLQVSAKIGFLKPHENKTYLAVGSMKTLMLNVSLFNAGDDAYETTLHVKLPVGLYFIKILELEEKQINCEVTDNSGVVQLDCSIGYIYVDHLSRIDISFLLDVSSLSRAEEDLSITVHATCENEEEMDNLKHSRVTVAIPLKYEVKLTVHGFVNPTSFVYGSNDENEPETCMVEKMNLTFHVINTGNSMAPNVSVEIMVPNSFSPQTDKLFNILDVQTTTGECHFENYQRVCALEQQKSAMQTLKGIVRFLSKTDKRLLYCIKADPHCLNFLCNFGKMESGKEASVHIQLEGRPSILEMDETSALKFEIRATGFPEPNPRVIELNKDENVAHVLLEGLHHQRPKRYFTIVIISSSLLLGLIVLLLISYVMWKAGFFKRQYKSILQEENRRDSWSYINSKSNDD
# [8] = calorie-restriction mimetic ROS inhibitors, yeast – validation compound set, pilot screen (AID 2706;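 active means superoxide response below 65% of plate, a cut near 3 SD across the whole screen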;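 further: yeast exposed to compound for one week at 30 degrees C before staining; 100% = mean of all compound wells on the same plate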); conditions: S. cerevisiae aging, superoxide DHE fluorescence; at 10 µM; stronger effect = lower value
# [9] = target: Beta-adrenergic receptor kinase 1 (Homo sapiens) (UniProt P25098); assay: GRK2 binders displacing RNA aptamer, biochemical, validation, human GRK2, bead flow cytometry (AID 488806;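 active means aptamer binding inhibition above 30%, about 3 SD of noise from non-fluorescent compounds; inactive means inhibition at or below 30%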); conditions: bead-bound GRK2, FAM-aptamer displacement, at 10 µM, stronger effect = higher value
# Beta-adrenergic receptor kinase 1 (Homo sapiens), sequence (P25098 whole entry, looked up): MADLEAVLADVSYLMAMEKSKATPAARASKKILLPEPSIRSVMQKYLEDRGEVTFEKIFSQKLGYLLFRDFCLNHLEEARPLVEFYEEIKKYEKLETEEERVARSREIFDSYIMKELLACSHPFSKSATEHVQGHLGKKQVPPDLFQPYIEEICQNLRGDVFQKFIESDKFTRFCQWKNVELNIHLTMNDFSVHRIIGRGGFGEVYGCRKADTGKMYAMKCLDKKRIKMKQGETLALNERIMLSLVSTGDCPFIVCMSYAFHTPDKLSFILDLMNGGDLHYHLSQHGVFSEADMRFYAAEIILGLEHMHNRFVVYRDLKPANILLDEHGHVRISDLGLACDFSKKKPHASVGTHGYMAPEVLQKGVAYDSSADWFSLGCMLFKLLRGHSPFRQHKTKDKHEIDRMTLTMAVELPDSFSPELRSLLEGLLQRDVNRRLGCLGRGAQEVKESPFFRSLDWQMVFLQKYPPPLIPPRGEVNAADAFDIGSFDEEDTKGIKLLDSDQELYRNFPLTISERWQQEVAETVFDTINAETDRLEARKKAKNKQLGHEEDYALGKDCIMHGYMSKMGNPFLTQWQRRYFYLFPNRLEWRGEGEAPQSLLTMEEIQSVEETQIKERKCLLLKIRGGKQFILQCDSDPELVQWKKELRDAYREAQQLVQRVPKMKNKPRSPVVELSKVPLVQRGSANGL
# [10] = target: Beta-2 adrenergic receptor (Homo sapiens) (UniProt P07550); assay: agonist-induced loss of surface beta2AR – cell-based, FAP fluorogen, flow cytometry, validation set, pilot screen (AID 504459;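 active means percent response above 42, roughly 3 SD of non-fluorescent test compounds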;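 further: agonist-driven loss of surface beta2AR via internalization measured by FAP dye flow cytometry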); conditions: Am2.2-beta2AR cells, at 10 µM, stronger effect = higher value
# Beta-2 adrenergic receptor (Homo sapiens), sequence (P07550 whole entry, looked up): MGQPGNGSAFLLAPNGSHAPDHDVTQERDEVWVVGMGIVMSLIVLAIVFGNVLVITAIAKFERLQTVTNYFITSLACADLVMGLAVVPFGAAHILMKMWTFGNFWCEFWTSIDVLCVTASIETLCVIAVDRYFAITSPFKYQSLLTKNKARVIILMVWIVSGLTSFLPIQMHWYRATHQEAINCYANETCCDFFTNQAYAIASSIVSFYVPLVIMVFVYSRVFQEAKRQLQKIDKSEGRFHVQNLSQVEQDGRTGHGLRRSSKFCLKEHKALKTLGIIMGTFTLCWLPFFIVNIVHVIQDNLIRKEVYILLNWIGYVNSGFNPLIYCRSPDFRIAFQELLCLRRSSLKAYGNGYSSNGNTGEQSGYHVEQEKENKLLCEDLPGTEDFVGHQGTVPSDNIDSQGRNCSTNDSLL
# [11] = target: AP-2 complex subunit beta (Homo sapiens) (UniProt P63010); assay: beta-arrestin/AP2 interaction blockers – biochemical, validation set, GST-AP2 beads, flow cytometry, pilot screen (AID 504541;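 active means inhibition above 54%, about 3 SD of non-fluorescent compounds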;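 further: AP2 carries R879A mutation and is captured from E. coli lysate; bead-bound FITC arrestin peptide fluorescence measuring arrestin peptide binding to AP2; 0% = DMSO wells and 100% = excess unlabeled arrestin peptide control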); conditions: FITC arrestin peptide, at 10 µM, stronger effect = higher value, AP2 beta2 appendage fragment, R879A mutant
# AP-2 complex subunit beta (Homo sapiens), sequence (P63010 whole entry, looked up, the tested form may be a part, one chain of several): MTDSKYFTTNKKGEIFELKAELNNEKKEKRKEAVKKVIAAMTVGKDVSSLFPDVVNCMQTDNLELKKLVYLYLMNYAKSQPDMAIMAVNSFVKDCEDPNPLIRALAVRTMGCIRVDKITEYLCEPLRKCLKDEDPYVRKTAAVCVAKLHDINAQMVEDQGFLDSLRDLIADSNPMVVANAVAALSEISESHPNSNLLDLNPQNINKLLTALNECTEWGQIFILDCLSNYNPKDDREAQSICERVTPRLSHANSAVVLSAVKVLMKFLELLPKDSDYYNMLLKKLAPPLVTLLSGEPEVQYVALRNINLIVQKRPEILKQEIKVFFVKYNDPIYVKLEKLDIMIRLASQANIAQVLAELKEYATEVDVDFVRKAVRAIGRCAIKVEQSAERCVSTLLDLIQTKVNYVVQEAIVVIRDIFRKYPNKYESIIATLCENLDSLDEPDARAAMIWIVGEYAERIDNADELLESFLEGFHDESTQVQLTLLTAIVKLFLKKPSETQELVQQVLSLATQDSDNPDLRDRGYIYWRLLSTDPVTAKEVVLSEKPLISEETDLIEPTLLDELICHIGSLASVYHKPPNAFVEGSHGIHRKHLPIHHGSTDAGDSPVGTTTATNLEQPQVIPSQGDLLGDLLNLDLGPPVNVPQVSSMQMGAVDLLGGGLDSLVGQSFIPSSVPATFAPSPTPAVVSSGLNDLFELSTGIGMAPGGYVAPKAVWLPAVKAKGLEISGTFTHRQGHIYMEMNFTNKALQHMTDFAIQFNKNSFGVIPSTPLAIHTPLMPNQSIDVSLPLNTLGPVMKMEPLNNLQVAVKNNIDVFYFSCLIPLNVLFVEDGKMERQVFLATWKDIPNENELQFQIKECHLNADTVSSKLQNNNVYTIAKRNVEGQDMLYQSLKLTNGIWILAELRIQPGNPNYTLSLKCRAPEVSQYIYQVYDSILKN
# [12] = cytosolic pH regulators acting via V-ATPase – S. cerevisiae, pHLuorin, HTS validation (AID 504600; in the data active means response above about 15%;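 further: plate controls were DMSO for no effect and reference compound for full effect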); conditions: V-ATPase proton transport, at 10 µM, stronger effect = higher value
# [13] = system: anti-desmoglein-3 scFv antibody binding to human DSG3; assay: blockers of pathogenic pemphigus antibody–desmoglein-3 binding – biochemical, validation compound set, bead-based, flow cytometry, pilot screen (AID 588368;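 active means binding below the plate cutoff, the plate median minus 3 SD, with a reading above zero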;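 further: signal is the median channel fluorescence of bead-bound GFP antibody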); conditions: Protein G beads, DSG3-Fc, scFv-GFP binding, at 10 µM, stronger effect = lower value
# [14] = Nile Red efflux blockade in pump-expressing yeast – validation compound set, multiplex, phenotypic, pilot screen (AID 588506;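 active means efflux inhibition above 0.42, the validation set average plus 4 SD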;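 further: Nile Red retained in cells so higher fluorescence means more efflux inhibition; 0 = negative control wells and 1 = enniatin B 25 µM full block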); conditions: S. cerevisiae pump-expressing triplex, Nile Red efflux flow cytometry; at 10 µM; stronger effect = higher value; the pumps come from Candida albicans
# [15] = target: ATP-binding cassette sub-family B member 6 (Homo sapiens) (UniProt Q9NP58); assay: blockers of ABCB6-driven porphyrin uptake – K562-ABCB6 cells, flow cytometry, validation set, pilot screen (AID 588550;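 active means inhibition above the screen-wide mean plus 3 SD, about 51%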;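 further: 0% = DMSO wells and 100% = benzethonium chloride 70 µM positive control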); conditions: K562-ABCB6 porphyrin accumulation, 1 h, at 10 µM, stronger effect = higher value
# ATP-binding cassette sub-family B member 6 (Homo sapiens), sequence (Q9NP58 whole entry, looked up): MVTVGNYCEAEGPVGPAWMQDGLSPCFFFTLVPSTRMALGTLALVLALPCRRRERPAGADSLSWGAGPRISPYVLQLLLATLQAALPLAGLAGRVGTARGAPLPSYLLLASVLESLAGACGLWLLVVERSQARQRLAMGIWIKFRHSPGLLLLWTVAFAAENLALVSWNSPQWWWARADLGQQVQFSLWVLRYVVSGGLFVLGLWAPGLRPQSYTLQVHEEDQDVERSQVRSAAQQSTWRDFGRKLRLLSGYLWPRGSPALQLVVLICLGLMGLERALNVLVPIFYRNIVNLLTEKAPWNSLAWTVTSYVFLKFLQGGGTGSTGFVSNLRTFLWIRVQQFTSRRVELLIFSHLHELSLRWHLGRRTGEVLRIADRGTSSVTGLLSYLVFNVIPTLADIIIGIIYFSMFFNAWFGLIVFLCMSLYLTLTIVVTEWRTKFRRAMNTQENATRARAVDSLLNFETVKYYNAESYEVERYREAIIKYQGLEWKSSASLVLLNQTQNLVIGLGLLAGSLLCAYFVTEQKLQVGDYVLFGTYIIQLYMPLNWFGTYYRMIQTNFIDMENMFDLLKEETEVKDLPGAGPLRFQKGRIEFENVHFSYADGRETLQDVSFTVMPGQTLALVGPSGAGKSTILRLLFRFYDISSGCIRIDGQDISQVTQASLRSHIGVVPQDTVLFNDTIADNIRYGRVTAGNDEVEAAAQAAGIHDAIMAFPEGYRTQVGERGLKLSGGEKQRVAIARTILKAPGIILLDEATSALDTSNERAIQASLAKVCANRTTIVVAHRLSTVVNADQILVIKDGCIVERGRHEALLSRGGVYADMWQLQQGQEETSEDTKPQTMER
# [16] = AML differentiation inducers, ER-HoxA9 marrow cells – cell-based, GFP/MAC1 double positive, flow cytometry, validation set, primary screen (AID 588685;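 active means differentiation response of at least 50%, scaled between solvent and reference control, from cells with both markers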;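 further: compound exposure lasts four days before antibody staining and flow analysis; 0% = DMSO wells and 100% = 5 µM fulvestrant positive control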); conditions: stronger effect = higher value, normalized: vehicle 0, fulvestrant 100
SMILES,percent of DMSO control GFP [1],GFP response vs DMSO [2],percent response of DMSO control [3],GFP response vs DMSO [4],"GFP response, % of DMSO [5]",double positive events [6],vesicle binding response [6],inhibition [7],superoxide response (% of plate) [8],aptamer binding inhibition [9],response [10],inhibition [11],response [12],binding (% of control) [13],efflux inhibition (fraction of control) [14],inhibition [15],differentiation response [16]
C[N+](C)(C)CCCCCCCCCC[N+](C)(C)C,94.4% (inactive),129% (inactive),103% (inactive),77% (inactive),87% (inactive),70%,208% (inactive),3.55% (inactive),100% (inactive),5% (inactive),-10.3% (inactive),-6.99% (inactive),0.2% (inactive),101% (inactive),-0.56 (inactive),12% (inactive),1.64% (inactive)
S=C(NCCOCCOCCNC(=S)Nc1ccccc1)Nc1ccccc1,98.6% (inactive),103% (inactive),86.3% (inactive),108% (inactive),97.4% (inactive),64.8%,250% (inactive),-22.3% (inactive),134% (inactive),3% (inactive),2.38% (inactive),-17% (inactive),6.24% (inactive),99.9% (inactive),0.55 (active),4% (inactive),5.6% (inactive)
CCOCC(=O)Nc1ccccc1C(=O)N1CCOCC1,97% (inactive),130% (inactive),114% (inactive),88.6% (inactive),87.7% (inactive),67.2%,182% (inactive),-2.27% (inactive),96.8% (inactive),6% (inactive),2.34% (inactive),14.3% (inactive),-3.44% (inactive),100% (inactive),0.23 (inactive),–,0% (inactive)
Cc1ccc2c(c1C)NC(C(=O)O)C1CC=CC21 (centres undefined),102% (inactive),97.4% (inactive),105% (inactive),73.5% (inactive),88.5% (inactive),60.4%,121% (inactive),-70% (inactive),101% (inactive),34% (active),62.2% (active),11% (inactive),2.2% (inactive),96.8% (inactive),0.15 (inactive),-4% (inactive),-4% (inactive)
CC(=O)N(CCC(Cc1ccccc1)c1ccco1)Cc1ccco1 (centres undefined),88.7% (inactive),145% (active),104% (inactive),77.6% (inactive),77.1% (inactive),68.1%,172% (inactive),-0.33% (inactive),96.2% (inactive),1% (inactive),5.89% (inactive),13.6% (inactive),-4.34% (inactive),97.4% (inactive),-0.06 (inactive),5% (inactive),-3.28% (inactive)
O=C(NCc1ccc(N2CCCC2=O)cc1)c1ccc(F)cc1,103% (inactive),106% (inactive),100% (inactive),99.5% (inactive),116% (inactive),62.5%,211% (inactive),17.6% (inactive),101% (inactive),3% (inactive),-6.33% (inactive),6.32% (inactive),-1.49% (inactive),107% (inactive),-0.04 (inactive),2% (inactive),1.91% (inactive)
CC1(C)C(C=C(Cl)Cl)C1C(=O)N1CCN(Cc2ccccc2)CC1 (centres undefined),103% (inactive),99.3% (inactive),104% (inactive),89.4% (inactive),103% (inactive),66.3%,329% (inactive),-6.68% (inactive),102% (inactive),3% (inactive),-1.88% (inactive),5.16% (inactive),-5.4% (inactive),93.5% (inactive),-0.01 (inactive),13% (inactive),-9.53% (inactive)
COc1ccc(C(=O)N2c3cc4c(cc3C(C)=CC2(C)C)OCO4)cc1,97.8% (inactive),103% (inactive),98.9% (inactive),116% (inactive),93.4% (inactive),56.6%,40.1% (inactive),-2.53% (inactive),98.5% (inactive),5% (inactive),4.24% (inactive),-10.4% (inactive),-0.49% (inactive),96.1% (inactive),-0.04 (inactive),10% (inactive),-1.71% (inactive)
CCn1cc(CN2N=C(C)CC2c2ccccc2)c(C)n1 (centres undefined),95.6% (inactive),120% (inactive),92.9% (inactive),116% (inactive),97.2% (inactive),60.6%,87.5% (inactive),-7.25% (inactive),106% (inactive),3% (inactive),7.08% (inactive),-1.16% (inactive),1.03% (inactive),103% (inactive),-0.28 (inactive),3% (inactive),-29.6% (inactive)
O=C1c2ccccc2C2(c3ccccc3)NCCN12 (centres undefined),101% (inactive),102% (inactive),109% (inactive),95.9% (inactive),99.8% (inactive),59.5%,122% (inactive),-14.5% (inactive),92.9% (inactive),0% (inactive),-0.82% (inactive),6.52% (inactive),11.8% (inactive),104% (inactive),-0.19 (inactive),3% (inactive),-14.8% (inactive)
CCOC(=O)N1CCc2[nH]c3ccc(C)cc3c2C1,95.5% (inactive),102% (inactive),103% (inactive),140% (inactive),103% (inactive),64.6%,175% (inactive),-3.67% (inactive),110% (inactive),-1% (inactive),-9.79% (inactive),4.56% (inactive),14.9% (inactive),105% (inactive),0.25 (inactive),-9% (inactive),-4% (inactive)
CC1=NN(c2ccccc2)C(=O)C1,108% (inactive),106% (inactive),109% (inactive),99.1% (inactive),111% (inactive),62.5%,206% (inactive),-14.5% (inactive),91% (inactive),-3% (inactive),3.52% (inactive),-6.32% (inactive),0.56% (inactive),101% (inactive),-0.1 (inactive),-1% (inactive),2.74% (inactive)
O=C(Nc1ccccc1C(=O)N1CCCCCC1)c1ccccc1Cl,103% (inactive),103% (inactive),94.9% (inactive),96.5% (inactive),102% (inactive),60.2%,146% (inactive),-10.3% (inactive),115% (inactive),4% (inactive),-9.01% (inactive),26.6% (inactive),-0.64% (inactive),100% (inactive),-0.06 (inactive),7% (inactive),8.02% (inactive)
CC1(C)Cc2ccccc2-c2n[nH]c(=S)n21,99.1% (inactive),102% (inactive),101% (inactive),102% (inactive),104% (inactive),61.1%,203% (inactive),9.63% (inactive),92.5% (inactive),2% (inactive),-1.77% (inactive),56.7% (active),-1.77% (inactive),97.2% (inactive),0.19 (inactive),11% (inactive),-14.8% (inactive)
CN1/C(=C\C=Nc2ccccc2)C(C)(C)c2ccccc21,102% (inactive),102% (inactive),98.3% (inactive),103% (inactive),113% (inactive),61.9%,196% (inactive),–,101% (inactive),-1% (inactive),-50.9% (inactive),11.8% (inactive),0.09% (inactive),116% (inactive),0 (inactive),–,2.89% (inactive)
COc1cc2oc(-c3ccc(O)cc3)cc(=O)c2c(OC)c1O,100% (inactive),101% (inactive),104% (inactive),88.2% (inactive),98% (inactive),56.3%,118% (inactive),-11.8% (inactive),107% (inactive),3% (inactive),-2.51% (inactive),-0.6% (inactive),-4.25% (inactive),100% (inactive),-0.16 (inactive),0% (inactive),8.59% (inactive)
O=C(O)c1cc2cc(Cl)cc(Cl)c2oc1=O,97.9% (inactive),129% (inactive),104% (inactive),80.9% (inactive),93.1% (inactive),41.9%,63.6% (active),-12.9% (inactive),113% (inactive),7% (inactive),-14.8% (inactive),8.6% (inactive),10.3% (inactive),98.7% (inactive),0.05 (inactive),8% (inactive),27.8% (inactive)
CC1(C)S[C@@H]2[C@H](NC(=O)[C@H](N)c3ccccc3)C(=O)N2[C@H]1C(=O)O,94.2% (inactive) and 101% (inactive),112% (inactive) and 102% (inactive),110% (inactive) and 102% (inactive),73.2% (inactive) and 108% (inactive),93.1% (inactive) and 112% (inactive),68.4% and 59.6%,234% (inactive) and 191% (inactive),6.46% (inactive) and 15.1% (inactive),95.9% (inactive) and 95% (inactive),4% (inactive) and 7% (inactive),-4.57% (inactive) and -17.9% (inactive),0.2% (inactive) and -9.24% (inactive),4.43% (inactive) and -37.5% (inactive),108% (inactive) and 102% (inactive),–,4% (inactive) and 0% (inactive),-1.64% (inactive) and -7.94% (inactive)
CC(=O)NS(=O)(=O)c1ccc(N)cc1,98.6% (inactive),101% (inactive),97% (inactive),101% (inactive),104% (inactive),62.3%,335% (inactive),0.59% (inactive),101% (inactive),2% (inactive),-16.2% (inactive),-0.64% (inactive),0.06% (inactive),103% (inactive),0.04 (inactive),5% (inactive),-3.02% (inactive)

# — PubChem BioAssay
